High-throughput results (PubChem)
Rows were chosen to be rich in hits. Some 15% of all compounds tested hit in one or more screens of this group.
VP16 counter: VP16 counterscreen qHTS for inhibitors of ROR gamma transcriptional activity. Potency, µM (series often up to 53.6 µM), for the others: at the highest dose activity, negative = inhibition, usual class: inhibitors. actives 3.5% (n = 310,000). Drosophila S2 Gal4-VP16 UAS-luciferase, luminescence, 20 h;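 note: Gal4-VP16 expression switched on by copper sulfate through the metallothionein promoter; nearly all actives have a fitted effect of over 50% in size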
RORgamma inh: qHTS for inhibitors of ROR gamma transcriptional activity; Nuclear receptor ROR-gamma (Mus musculus), P51450; Drosophila S2 Gal4-RORgamma UAS-luciferase reporter, 20 h; Potency, µM (doses to about 53.6 µM), inactives show top-dose activity change, negative = inhibition, usual class: inhibitors; actives 5.4% (n = 310,000); AID 2551, 2010; note: nearly all actives have a fitted effect of over 60% in size
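Using a luciferase readout, inhibitors were identified by reduced reporter activity in Drosophila cells coexpressing a copper-inducible Gal4–ROR gamma fusion and UAS-driven Photinus luciferase, incubated 20 hr after 700 uM copper sulfate.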
DT40 TDP1 no CPT: qHTS for Inhibitors of human tyrosyl-DNA phosphodiesterase 1 (TDP1): qHTS in cells in absence of CPT; DT40 Tdp1-/- hTDP1 cells, no CPT, ATP luminescence, 48 h; Potency, µM (doses to about 46.2 µM), for inactives: at the top dose activity change, negative = growth inhibition, actives largely listed as inhibitors; actives 15% (n = 420,000); AID 686978, 2013; note: nearly all actives have a fitted effect of over 55% in size
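Camptothecin absent (DMSO only). Human TDP1-complemented DT40 knockout cells, 400 cells/well, 37 °C for minimum 48 hr; ATP measured via CellTiter-Glo, 30 min dark incubation, luminescence.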
TDP1 cell CPT: qHTS for Inhibitors of human tyrosyl-DNA phosphodiesterase 1 (TDP1): qHTS in cells in presence of CPT; chicken DT40 Tdp1-/-;hTDP1 cells + 20 nM CPT, ATP luminescence, 48 h; Potency, µM (doses to about 46.2 µM), without a hit: at the highest dose activity change, negative = growth inhibition, most hits filed as inhibitors; AID 686979, 2013; actives 12% (n = 420,000); note: nearly all actives have a fitted effect of over 55% in size
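Chicken DT40 Tdp1-/- cells stably complemented with human TDP1 were seeded at 400 cells/well in medium containing 20 nM camptothecin, exposed to pin-transferred compounds, and grown at 37 °C for at least 48 hr. Viability was read as ATP luminescence.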
12-LOX inh: Primary qHTS assay for inhibitors of human arachidonate 12S-lipoxygenase (ALOX12): Round 2. purified 12hLO, xylenol orange hydroperoxide absorbance. Potency, µM (titrated, usually from 108 µM), for inactives: top-dose activity change, negative = inhibition, actives largely listed as inhibitors. actives 1.1% (n = 580,000). AID 1671190, 2021
Target sequence (P18054 whole entry, looked up): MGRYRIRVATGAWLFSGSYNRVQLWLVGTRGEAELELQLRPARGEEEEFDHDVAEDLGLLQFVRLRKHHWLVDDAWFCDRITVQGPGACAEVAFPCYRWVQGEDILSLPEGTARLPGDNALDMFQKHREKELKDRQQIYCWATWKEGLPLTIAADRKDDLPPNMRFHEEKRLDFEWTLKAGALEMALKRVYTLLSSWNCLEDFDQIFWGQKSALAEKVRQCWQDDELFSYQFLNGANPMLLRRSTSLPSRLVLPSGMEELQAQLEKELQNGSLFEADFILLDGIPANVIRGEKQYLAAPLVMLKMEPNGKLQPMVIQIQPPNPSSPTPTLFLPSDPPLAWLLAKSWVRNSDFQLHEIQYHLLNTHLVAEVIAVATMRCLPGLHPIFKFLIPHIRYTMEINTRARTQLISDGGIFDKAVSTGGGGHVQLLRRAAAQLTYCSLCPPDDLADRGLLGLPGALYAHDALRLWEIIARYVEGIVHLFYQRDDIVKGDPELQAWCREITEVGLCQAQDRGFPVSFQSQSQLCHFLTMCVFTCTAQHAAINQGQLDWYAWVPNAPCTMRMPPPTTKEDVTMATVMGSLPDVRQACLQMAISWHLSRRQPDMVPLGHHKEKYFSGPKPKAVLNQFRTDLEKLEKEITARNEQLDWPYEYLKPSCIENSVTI
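Purified human 12hLO (150 nM final) in 25 mM Hepes, 0.01% Triton X-100, pH 7.0 was preincubated 15 min at room temperature with compound. Then 40 uM arachidonic acid was added, 30 min. Hydroperoxide was read by Fe-XO absorbance ratio 573/405 nm.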
ELG1 repair inh: qHTS screen for small molecules that inhibit ELG1-dependent DNA repair in human embryonic kidney (HEK293T) cells expressing luciferase-tagged ELG1; HEK293T ELG1-luciferase reporter, luminescence, 16 h; DNA damage induced by 5-fluorouridine; Potency, µM (titrated, usually from 46.1 µM), inactives show top-dose activity change, negative = inhibition, hits mostly inhibitors; actives 2.3% (n = 330,000); AID 504467, 2011; note: nearly all actives have a fitted effect of over 55% in size
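Step one: seed 2,000 cells per well. Step two: pin-transfer compound or DMSO alongside 5-fluorouridine. Step three: incubate 16 hr, 37 °C, 5% CO2. Step four: add ONE-Glo, wait 30 min, read luminescence.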
An asterisk follows results filed as active; ? = inconclusive; · = not tested or not shown; [ ] = dose if it differs, or a comment. Calls come from the whole dose curve; as a rule, active = well fitted curve in the direction sought with a large enough effect; inconclusive = small, poorly fitted or top-dose-only effect, or another doubt; inactive = no such curve, though single readings can be large; an effect the other way counts as inactive or inconclusive. % is set by controls: 0 for no effect and ±100 for the full control effect; potency is the fitted concentration of half-maximal effect.

SMILES | VP16 counter | RORgamma inh | DT40 TDP1 no CPT | TDP1 cell CPT | 12-LOX inh | ELG1 repair inh
O=C(c1ccc2c(c1)N(Cc1ccc(F)cc1)C(=O)c1ccccc1S2(=O)=O)N1CCCCC1 | · | · | ? | ? | -25% | ·
CCCNC(=S)N(Cc1ccccc1)Cc1nc2ccccc2c(=O)[nH]1 | ? | 13µM* | ? | -25% | -5% | ?
Cc1oc(-c2ccccc2F)nc1CS(=O)(=O)CC(=O)N1CCN(c2ccc(Cl)cc2)CC1 | · | · | 21µM* | 26µM* | 0% | ·
O=C(NCc1ccco1)c1cnn2c(C(F)(F)F)cc(-c3cccs3)nc12 | ? | -29% | 21µM* | 15µM* | -27% | ?
CC(C1CC2CCC1C2)n1c(-c2cccs2)n[nH]c1=S (centres undefined) | ? | 0.79µM* | ? | ? | 45µM* | -2%
CC1(C(=O)NCc2ccncc2)CCc2cnc(NCc3ccccc3)nc21 (centres undefined) | · | · | · | · | 32%[176 µM] | ·
COCCn1c(C)cc(C(=O)N2CCCC(Cc3noc(-c4cnccn4)n3)C2)c1C (centres undefined) | · | · | · | · | 59% | ·
Cc1ccc(S(=O)(=O)Oc2ccc3c(C)cc(=O)oc3c2)cc1 | · | · | · | · | 8% | ·
CCCCn1c(-c2ccccc2C)nc2cc3[nH]c(=O)c(C(C)C)nc3cc21 | 2% | -11% | ? | 21µM* | 11% | -4%
Cc1nn(-c2ccccc2)c(N2CCCC2)c1/C=N/O | 5% | 19% | ? | ? | 7% | -21%
c1ccc(-c2cc(-c3nc(-c4ccccn4)no3)c3ccccc3n2)cc1 | · | · | 8.2µM* | 9.2µM* | 8% | ·
COc1ccc(NC(=O)C2CCCN(c3ncccn3)C2)cc1 (centres undefined) | 14% | 2% | -5% | -1% | 17% | ?
Fc1cc2[nH]cnc2cc1Cl | -3% | -4% | 1.8µM* | 6% | 0% | -5%
O=C(C1CCN(C2CC(=O)N(c3ccc(F)cc3)C2=O)CC1)N1CCOCC1 (centres undefined) | ? | 13µM* | -23% | ? | 2% | 11%
COc1ccc(NC(=O)CSc2nc3sc(C)cc3c(=O)n2C)c(OC)c1 | ? | ? | 18µM* | ? | 17% | ?
CCc1nc2c(OCC3CCCCC3)cccn2c1N(C)C(=O)c1ccc(OC)cc1 | · | · | 18µM* | 18µM* | ? | ·
CCC(C)N(CCNC(=O)c1ccc2c(c1)NC(=O)c1ccccc1S2)C1CCCCC1 (centres undefined) | -18% | -22% | 2.9µM* | 15µM* | -27% | ?
CN(C)CCN(Cc1ccccc1)c1ccnc(N(C)C)c1C#N | 10% | 1% | ? | -25% | ? | 8%
Cc1cc(=O)n(Cc2ccccc2)c(O)c1C#N | 6% | 19% | -13% | -2% | 18µM* | 15%
C[C@]12c3[nH]c4cc(-c5ccco5)ccc4c3CCN1C(=O)[C@@H](CC(=O)NCc1cccc(C(F)(F)F)c1)C[C@@H]2C(=O)N1CCCCC1 | · | · | 26µM* | ? | -21% | -7%
O=C1Nc2ccc(Br)cc2C(=O)N2CCN(C(=O)c3cccc(F)c3)C[C@H]12 | · | · | · | · | -16%[176 µM] | ·
Cc1cc(Cn2cc3c4c(cccc42)[C@H](CC(C)C)N[C@H](C(=O)NCC2CC2)C3)no1 | · | · | · | · | -2%[176 µM] | ·
Cc1ccc(Nc2nc(N)c3ccccc3n2)cc1Cl | -24% | 17%[1.91 µM] | ? | 15µM* | ? | ?
Cc1ccc(C(=O)NN(CCC(=O)NC(C)(C)C)C2=NS(=O)(=O)c3ccccc32)cc1 | 19% | 20% | -1% | -8% | 16% | 12%
CC(C)(C)OC(=O)C[C@@H]1C/C=C\C[C@H](CC(=O)N[C@H](CO)Cc2ccccc2)C(=O)N[C@H](Cc2ccccc2)COC1=O | · | · | 13µM* | -47% | ? | ?
SMILES | VP16 counter | RORgamma inh | DT40 TDP1 no CPT | TDP1 cell CPT | 12-LOX inh | ELG1 repair inh
COc1cccc(CN2CC3(C2)C(=O)N(Cc2ccccc2Cl)C(=O)[C@@H]2C[C@@H](O)CN23)c1 | · | · | · | · | 5% | ·
COc1ccc(C(=O)NC(=S)Nc2nc(C)c(C(=O)N(C)C)s2)cc1 | -5% | ? | -16% | -25% | ? | 21%
Cc1ccc(C)c(OCc2n[nH]c(=S)o2)c1 | -11% | -21% | -14% | 9% | ? | -4%
COc1cccc(CNC(=O)C2CCN(S(=O)(=O)c3ccc4c(c3)C(C)(C)C(=O)N4C)CC2)c1 | · | · | · | · | 11% | ·
CCc1ccc(NC(=O)CSc2nc3ccccc3c(=O)n2CCCC(=O)N2CCCC2)cc1 | -11% | ? | ? | 15µM* | 2% | ?
O=C(CN1CCN(c2ccc(F)cc2)CC1)Nc1ccccc1C(=O)NCCc1ccccc1 | · | · | 16µM* | ? | 15% | ?
CCOc1ccc(C2CC(c3cccc(C)c3)n3ncnc3N2)cc1 (centres undefined) | -16% | ? | 23µM* | 13µM* | 420% | -3%
Cc1cc(/C=N/n2c(COc3ccccc3)nc3ccccc3c2=O)c(O)c([N+](=O)[O-])c1 | ? | ? | 21µM* | 16µM* | -6% | -24%
COc1cc2[nH]c(=S)nc(NCc3cccc(Cl)c3)c2cc1OC | 7.9µM* | 3.2µM* | ? | ? | 0% | -21%
COc1cccc(S(=O)(=O)N2CCC(Oc3ccc(C(N)=O)cn3)CC2)c1 | · | · | · | · | 4% | ·
O=C(OCC(=O)N1CCCc2ccccc21)c1ccc2c(c1)S(=O)(=O)c1ccccc1C2=O | · | · | · | · | -25% | ·
O=c1[nH]c2ccc(S(=O)(=O)Nc3c(NC4CCCCC4)c4ccccc4oc3=O)cc2o1 | · | · | · | · | 40µM* | ·
CC(C)N(c1ccccc1)c1ccc(NC(=O)[C@@H]2O[C@H](CO)[C@@H](O)[C@H]2O)cc1 | · | · | ? | 21µM* | 5% | ·
CCOC(=O)C(C)Oc1c(C(=O)OC)sc2ncccc12 (centres undefined) | 14% | 8% | -1% | 14% | -6% | -3%
CC12C(=O)N(Cc3ccco3)C(=O)C1C1c3ccccc3C2c2ccccc21 (centres undefined) | -26% | -5% | 23µM* | ? | 0% | -16%
COc1ccc(C2CCCCCN2C(=O)CSc2nnnn2C2CC2)cc1 (centres undefined) | · | · | · | · | 4% | ·
Nc1cccc(COCC(F)(F)C(F)F)c1 | · | · | · | · | -4% | ·
COc1ccccc1C(=O)NCC(=O)NCCC(c1ccccc1)c1ccccc1 | · | · | 16µM* | 15µM* | -12% | 0%
Cc1ncncc1C(=O)N1CCCC(c2nnc(Cn3cccn3)n2C)C1 (centres undefined) | · | · | · | · | 1% | ·
COc1ccc(/C=N/NC(=O)c2ccn[nH]2)cc1COc1ccc([N+](=O)[O-])c(C)c1 | -21% | 33% | ? | ? | 77% | ?
